OTUD3 inh: human OTUD3 deubiquitinase inhibition | Q5T2D3 | purified OTUD3, Ub-rhodamine fluorescence, 2 h | inhibition, % at 25 µM | 47,000 tested, 0.7% active | AID 1645858
USP10 block: human USP10 deubiquitinase inhibition; purified USP10, Ub-rhodamine fluorescence, 60 min; Q14694; 47,000 tested, 1.1% active; inhibition, % at 20 µM
Target sequence (Q14694 whole entry, looked up): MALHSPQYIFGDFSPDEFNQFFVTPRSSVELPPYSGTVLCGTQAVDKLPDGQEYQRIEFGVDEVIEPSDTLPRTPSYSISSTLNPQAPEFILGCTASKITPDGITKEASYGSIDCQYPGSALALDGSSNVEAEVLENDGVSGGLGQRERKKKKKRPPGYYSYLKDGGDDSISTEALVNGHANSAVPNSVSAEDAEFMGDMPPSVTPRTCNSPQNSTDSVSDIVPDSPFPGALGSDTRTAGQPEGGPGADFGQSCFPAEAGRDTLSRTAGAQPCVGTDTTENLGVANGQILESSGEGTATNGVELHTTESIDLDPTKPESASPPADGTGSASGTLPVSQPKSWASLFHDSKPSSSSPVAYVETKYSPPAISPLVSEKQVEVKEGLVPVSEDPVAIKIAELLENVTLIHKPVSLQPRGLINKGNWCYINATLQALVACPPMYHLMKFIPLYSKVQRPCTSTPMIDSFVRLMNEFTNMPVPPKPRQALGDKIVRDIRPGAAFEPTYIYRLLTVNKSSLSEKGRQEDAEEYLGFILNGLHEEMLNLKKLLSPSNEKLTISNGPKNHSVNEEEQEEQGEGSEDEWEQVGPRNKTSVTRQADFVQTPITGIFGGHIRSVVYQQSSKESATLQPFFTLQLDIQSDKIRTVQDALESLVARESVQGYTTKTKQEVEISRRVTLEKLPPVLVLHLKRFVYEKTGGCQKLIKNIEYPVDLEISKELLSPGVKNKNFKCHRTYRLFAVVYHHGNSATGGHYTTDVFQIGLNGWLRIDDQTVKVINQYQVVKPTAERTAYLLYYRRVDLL
USP7 block: blocks human USP7 ubiquitin-rhodamine cleavage. inhibition, % at 20 µM. purified USP7, Ub-rhodamine cleavage fluorescence. Q93009. 47,000 tested, 0.3% active. AID 1645854
USP8 inh: human USP8 deubiquitinase inhibition. P40818. purified USP8, Ub-rhodamine cleavage fluorescence, 30 min. inhibition, % at 20 µM. 47,000 tested, 4.2% active. AID 1645853
UCHL1 inh: inhibitors of human UCHL1 deubiquitinase; purified UCHL1, Ub-rhodamine cleavage fluorescence; P09936; AID 1645859; 47,000 tested, 0.2% active; inhibition, % at 20 µM
Hits are given with their value; i = inactive. Sampled rows, rich in hits. Any-hit rate of the full collection: about 4.9%. No stated cut-off is given here; in the data, active means inhibition above about 30%; inactive means the rest.

SMILES	OTUD3 inh	USP10 block	USP7 block	USP8 inh	UCHL1 inh
COc1ccc(N2CCN(C3=NC(CC(=O)Nc4ccccc4)C(=O)N3)CC2)cc1 (stereo unspecified)	i	i	i	36.4	i
Nc1ccc(F)c(NS(=O)(=O)c2ccccc2)c1	55	i	i	72	31
CC1=CC2N(c3ccccc31)C(C(=O)C(C)(C)C)C(C(=O)c1ccc3c(c1)OCO3)C21C(=O)Nc2ccccc21 (stereo unspecified)	i	i	i	68	i
CC(c1ccccc1)n1c(-c2ccc(F)cc2)nc2c(c(=O)c3ccccc3n2C)c1=O (stereo unspecified)	i	i	i	32	i
Cc1nc2ccccn2c1C1(O)C(=O)Nc2c(Cl)cc(Cl)cc21 (stereo unspecified)	i	i	i	87.6	i
O=c1[nH]c2c(cc1CNc1ccc(Oc3ccccc3)cc1)c(-c1ccc(F)cc1)nn2-c1ccccc1	i	62.7	50.0	77.2	40.5
Cn1c2ccccc2c(=O)c2c(=O)n(-c3cccc(Cl)c3)c(-c3cccs3)nc21	i	63	66	94	i
Cc1cccc(C(=O)Nc2ccc(NC(=O)COc3ccccc3Cl)cc2)c1	i	i	i	67.5	i
COc1cc(Cl)c(C)cc1NC(=O)Cn1c(=O)n(CC(=O)NCc2ccco2)c(=O)c2ccccc21	40	43	i	64	i
CC(O)CNc1ncnc2c1cnn2-c1cccc(Cl)c1 (stereo unspecified)	i	i	i	i	i
O=C(C(Sc1ccccc1)c1ccccc1)N1CCN(c2cccc(C(F)(F)F)c2)CC1 (stereo unspecified)	i	i	i	i	i
O=C(Nc1c2c(nn1-c1ccc([N+](=O)[O-])cc1)CSC2)c1c(F)cccc1F	i	34	i	i	i
Cc1ccc(-c2nc3c(c(SCC(=O)Nc4cccc(C(F)(F)F)c4)n2)COC(C)(C)C3)cc1	i	i	i	i	i
CN(C)CC(=O)N1CCC2(C/C=C/Cc3ccccc3OCC(=O)NCCNC2=O)CC1	i	i	i	i	i
COCCN(C)C(=O)c1c2c(NCC3CC3)ncnc2n2ccccc12	i	i	i	31	i
O=C(CCc1nnc2n(Cc3ccccc3)c(=O)c3ccccc3n12)NCCN1CCCC1	i	i	i	i	i
CCOC(=O)Cc1[nH]nc2c1C1(C(=O)N(CC)c3ccccc31)C(C#N)=C(N)O2 (stereo unspecified)	i	i	i	i	i
N#Cc1cccc(CN2CC[C@@H]3[C@@H](CO[C@H]3CNC(=O)C3CC3)C2)c1	i	i	i	i	i
COc1cccc(NC(=O)c2c(-c3ccc(C)cc3)c3c4n(c(-c5ccc(Cl)cc5)cn24)CCCC3)c1	i	i	i	i	i
O=[N+]([O-])c1ccc(C(O)CN2CCN(Cc3ccccc3)CC2)cc1 (stereo unspecified)	i	i	i	i	79.1
CCN1C(=O)c2ccccc2C(=O)[C@@]2(C)CN(C(=O)Cc3ccccc3OC)C[C@@H]12	i	i	i	i	i
N#C/C(=C\c1ccc(OCc2cccc(C(=O)O)c2)cc1)c1ccc(F)cc1	i	77	31	59	i
CCCCOc1ccc(C(=O)Oc2ccc(-n3cnnn3)cc2)cc1	i	i	i	33	i
O=C(NCCN1CCCC1)[C@H]1CC[C@@H]2[C@@H](CCN2c2ncccn2)O1	i	i	i	i	i
CSCc1cc(NCc2ccccc2)nc(-c2ccncc2)n1	i	i	i	i	i
SMILES	OTUD3 inh	USP10 block	USP7 block	USP8 inh	UCHL1 inh
COC(=O)c1cc2c(ccn2C)n1Cc1ccccc1	i	i	i	i	i
COc1cccc(C(=O)Nc2ccccc2-c2nc3ccc(C)cc3[nH]2)c1	i	i	i	i	i
O=C(CCCCn1c(=O)c2ccccc2n(CC(=O)Nc2ccc(F)cc2)c1=O)NCCc1ccccc1	i	i	i	i	i
COc1c2nc3ccccc3oc-2cc(=O)c1OC	i	i	i	58	i
CCCCN1CC(C(=O)Nc2ccc(C(=O)Nc3ccc(Cl)cc3)cc2)CC1=O (stereo unspecified)	i	i	i	i	i
Cc1ccccc1CNC(=O)c1cccc(N2C(=O)CCS2(=O)=O)c1	i	i	i	i	i
Cn1cc(CN[C@H]2[C@H](O)[C@H](O)C[C@@H]2c2ccc(C(F)(F)F)nc2)cn1	i	i	i	42	i
Cc1ccc(C)c(Cn2c(CN3CCOCC3)nc3c2c(=O)n(C)c(=O)n3C)c1	i	i	i	i	i
O=C(CSc1n[nH]c2nc3ccccc3n12)Nc1ccc2[nH]c(=O)[nH]c2c1	i	i	i	70	i
COc1ccc(CSc2nc3ccncc3n2CC(=O)Nc2ccc(C)cc2C)cc1	34	i	i	i	i
O=C(Nc1ccc2ccccc2n1)c1ccc(Cl)cc1	i	i	i	59	i
CC(C)Cc1nc2sc3c(SCC(=O)NC4(c5ccccc5)CCCC4)ncnc3c2c2c1CCC2	i	i	i	i	i
O=C(Nc1ccccc1Cc1ccccc1)c1nc2n(n1)-c1ccccc1S(=O)(=O)N2	i	45.8	i	59.4	i
Cn1nc(-c2ccccc2)c(COC(=O)c2ccc(Cl)cc2Cl)c1Oc1cccc(C(F)(F)F)c1	i	i	i	i	i
O=C(Cc1ccc2c(c1)OCCO2)Nc1ccc(F)cc1F	i	i	i	i	i
COc1cccc(N2CCN(c3ccc4nnc(CCC(=O)NC5CCCC5)n4n3)CC2)c1	i	i	i	65	i
Cn1c(=O)n(Cc2cccnc2)c(=O)c2cnc(-c3ccncc3)nc21	i	i	i	i	i
CCOCc1ccc(C(=O)N[C@H](C)c2nc3cc(-c4ccc(OC)cc4)ncn3n2)cc1	i	35	i	i	i
CC(=O)Nc1ccc(C(=O)NCc2ccccc2F)c(N2CCCCC2)c1	i	i	i	i	i
O=C(Nc1ccc(N2CCCCC2)cc1)c1cccc(N2C(=O)CCS2(=O)=O)c1	i	i	i	43	i
CCC1Cc2c(nc(N)c3c(N)nc(N4CCCCC4)c(C#N)c23)O1 (stereo unspecified)	i	i	i	76.7	i
CCc1ccccc1S(=O)(=O)N1CCC(n2cnnc2CC)CC1	i	i	i	i	i
O=C(Cn1c(=O)n(Cc2ccccc2)c(=O)c2ncccc21)NCC1CCCO1 (stereo unspecified)	i	i	i	i	i
Cc1c(C(=O)NC(C)CCc2ccccc2)oc2c(Cl)cccc12 (stereo unspecified)	i	i	i	i	i
Cc1nn(-c2ccccc2)c2[nH]c(=O)c(CNCc3ccccc3Cl)cc12	i	i	i	72	i
O=c1[nH]c(C2CCN(S(=O)(=O)c3ccc(S(=O)(=O)NC4CCCC4)cc3)CC2)nc2c1nnn2Cc1cccc(Cl)c1	i	37	i	i	i
COC(=O)CNC(=O)c1cnc(Nc2ccccc2OC)c2ccccc12	i	i	i	i	i
